Data reported in PubChem BioAssay AID1531 (NMMLSC, 2009).
Hit rate of the full screen: of about 290,000 compounds, about 3,300 (1.1%) were called active. This is one part of a sample in which actives are shown more often than they occur. Cut-off read from the data, not from the text of the source: active = binding response below about 67% or above about 130%; inconclusive = no clear call, values can overlap the other calls; inactive = in between.

Each compound was assayed against Mitogen-activated protein kinase kinase kinase 2 (Homo sapiens) (UniProt Q9Y2U5) (assay: modulators of MEK5 binding to wildtype MEKK2, primary screen, biochemical, multiplex bead flow cytometry, Alexa488-MEK5 (AID 1531)). Details: Alexa488-MEK5 binding to MEKK2 WT, at 10 µM, actives lie on both sides.
With `CCC(C(=O)OCCN(CC)CC)c1ccccc1` (configuration not stated) the binding response (% of control) was 101% (inactive). In the case of `Cc1cccc(CCNC(=O)Cn2ncc3c([nH]c4ccc(C)cc43)c2=O)c1`, the binding response (% of control) was 96% (inactive). For `CN(Cc1ccccc1)CC(O)COc1ccc(CNCc2cc3ccccc3s2)cc1` (configuration not stated), the binding response (% of control) was 138% (active). In the case of `CC(=O)NCCc1ccc(S(=O)(=O)Nc2ccc(C)c(S(=O)(=O)N3CCOCC3)c2)cc1`, the binding response (% of control) was 103% (inactive). In the case of `CCCC/S(C)=N/S(=O)(=O)c1ccc(C)cc1` (configuration not stated), the binding response (% of control) was 102% (inactive). In the case of `CC(Oc1cccc(Cl)c1)C(=O)NC1CC(C)(C)NC(C)(C)C1` (configuration not stated), the binding response (% of control) was 107% (inactive). In the case of `CCOc1ccccc1N1CCN(C(=S)Nc2ccc(S(N)(=O)=O)cc2)CC1`, the binding response (% of control) was 102% (inactive). With `O=C(CN1CCOc2ccccc21)N1CCC(Cc2ccccc2)CC1` the binding response (% of control) was 107% (inactive). With `Cc1cccc(CN2CCC(CNC(=O)Nc3ccc(F)c(Cl)c3)CC2)c1` the binding response (% of control) was 139% (active). With `O=C(CN1CCCCCC1)Nc1ccc(S(=O)(=O)N2CCCCC2)cc1` the binding response (% of control) was 100% (inactive). With `Cc1c(C)c(C)c(S(=O)(=O)N2CCC3(CC2)OCCO3)c(C)c1C` the binding response (% of control) was 108% (inactive). In the case of `O=C(NCCCN1CCN(c2ccc(F)cc2)CC1)Nc1ccc([N+](=O)[O-])cc1`, the binding response (% of control) was 140% (active). For `CCn1c(=N)n(CC(=O)c2cccc(OC)c2)c2ccccc21`, the binding response (% of control) was 96% (inactive). With `COc1ccc(Cl)cc1-n1c(=S)sc2c(=O)n(-c3ccc(F)cc3)c(SCC(=O)O)nc21` the binding response (% of control) was 101% (inactive). `CC1(OC(=O)C2CCCC2)C(=O)C=C2C=C(c3ccc(C#N)cc3)OC=C2C1=O` (configuration not stated) was tested, and the binding response (% of control) was 90% (inactive). In the case of `CCC(C)N1CC(=O)N2Cc3[nH]c4ccccc4c3C[C@H]2C1=O` (some centres not stated), the binding response (% of control) was 109% (inactive). With `Cc1ccc(-c2csc(NCCc3nc4cc(Cl)c(Cl)cc4n3CCOCCO)n2)cc1` the binding response (% of control) was 105% (inactive). For `CN1CCC(=O)N([C@H](CO)Cc2ccccc2)CC1`, the binding response (% of control) was 97% (inactive). For `Clc1ccc2nc(-c3ccccc3)nc(C(Cl)Cl)c2c1`, the binding response (% of control) was 90% (inactive). `CCc1ccc2nc(N(CCCN(C)C)C(=O)c3ccc4c(c3)OCCO4)sc2c1` was tested, and the binding response (% of control) was 116% (inactive). For `CCCc1nnc(SCC(=O)N2C(C)CCCC2C)n1CC` (configuration not stated), the binding response (% of control) was 812% (active). In the case of `O=C(O)CSc1c2c(nc3cc(C(=O)Nc4cccc(C(F)(F)F)c4)ccc13)CCCC2`, the binding response (% of control) was 105% (inactive). In the case of `C=CCOc1ccccc1NC(=O)CN1C(=O)CNC1=O`, the binding response (% of control) was 106% (inactive). `COc1cc2c(cc1OC)C(c1ccc(C)o1)CC(=O)N2` (configuration not stated) was tested, and the binding response (% of control) was 98% (inactive). For `COC(=O)C(C)n1cnc2c(nnn2-c2ccc(F)cc2)c1=O` (configuration not stated), the binding response (% of control) was 94% (inactive). With `CCOC(=O)c1ccc(Nc2cc3ccccc3c(=O)[nH]2)cc1` the binding response (% of control) was 99% (inactive). In the case of `CCC(=O)c1ccc(OCC(=O)Nc2ccc3nc(C)sc3c2)cc1`, the binding response (% of control) was 87% (inactive). In the case of `CCOc1cc(C2C(C(=O)c3ccco3)=C(O)C(=O)N2Cc2ccccc2)ccc1O` (configuration not stated), the binding response (% of control) was 93% (inactive). For `O=C1Nc2cc(C(=O)N3CCN(c4ccc(F)cc4)CC3)ccc2NC1CSCc1cccc(F)c1` (configuration not stated), the binding response (% of control) was 87% (inactive). For `COc1ccccc1CNS(=O)(=O)c1c(C)[nH]c(C)c1C(=O)N1CCCCC1`, the binding response (% of control) was 101% (inactive). For `CC(=O)N1c2ccc(S(=O)(=O)N3CCC(C(=O)N4CCN(c5ccccc5)CC4)CC3)cc2CC1C` (configuration not stated), the binding response (% of control) was 102% (inactive). For `CC(=O)N1CC(=O)N(CC(=O)Nc2ccc(Br)cc2)C1=S`, the binding response (% of control) was 97% (inactive). In the case of `COc1ccc(Cn2c(=S)[nH]c3cc(C(=O)NCCCN4CCOCC4)ccc3c2=O)cc1`, the binding response (% of control) was 115% (inactive). For `COc1ccc(CCNC(=O)C2CCCN(S(=O)(=O)c3ccc(OC)cc3)C2)cc1` (configuration not stated), the binding response (% of control) was 94% (inactive). `O=C(Nc1cccc(Br)c1)c1ccc2snnc2c1` was tested, and the binding response (% of control) was 97% (inactive). For `COc1cc(Br)c(-c2sc(Nc3ccccc3)n[n+]2-c2ccccc2)cc1OC`, the binding response (% of control) was 152% (active). With `Cc1cccc(C(=O)N2CCN(S(=O)(=O)N3CCCCC3)CC2)c1` the binding response (% of control) was 108% (inactive). With `CCc1ccc(-c2nn(-c3ccccc3)cc2CSC(=N)N)cc1` the binding response (% of control) was 140% (active). `COc1ccc(N=Cc2c(O)[nH]c3ccccc23)cc1OC` was tested, and the binding response (% of control) was 103% (inactive). For `CCn1c(-c2cc(OC)ccc2OC)csc1=Nc1c(C)n(C)n(-c2ccccc2)c1=O`, the binding response (% of control) was 107% (inactive). For `O=C(CCn1c(=O)[nH]c2ccccc2c1=O)NCCCN1CCN(c2cccc(Cl)c2)CC1`, the binding response (% of control) was 108% (inactive). With `COc1cc(NC(=O)c2cccnc2SC)cc(OC)c1` the binding response (% of control) was 101% (inactive). In the case of `C=CCNc1nc(N)c([N+](=O)[O-])c(NC2CCCCC2)n1`, the binding response (% of control) was 100% (inactive). `Cc1nc2ccccc2nc1N/N=C/c1ccc(O)cc1O` was tested, and the binding response (% of control) was 101% (inactive). For `Cc1ccc(CNC(=O)c2ccc3c(c2)S(=O)(=O)c2ccccc2C3=O)cc1`, the binding response (% of control) was 111% (inactive). With `O=C(CN1CCN(c2ccccn2)CC1)Nc1ccc(Br)cc1` the binding response (% of control) was 109% (inactive). `O=C(NC1CCN(Cc2ccccc2)CC1)c1ccc(Oc2cc(Cl)cc(Cl)c2)o1` was tested, and the binding response (% of control) was 142% (active). For `CC(C)Oc1ccc(CN2CCC(n3nccc3NC(=O)c3cccnc3)CC2)cc1`, the binding response (% of control) was 142% (active). For `O=C(c1noc2c1CCCC2)N1CCc2ccccc2C1`, the binding response (% of control) was 97% (inactive). In the case of `CC1(c2nnc(-c3ccncc3)o2)CC(c2cccnc2)=NO1` (configuration not stated), the binding response (% of control) was 105% (inactive). With `O=C(Nc1ccccc1Cl)NC1(C(=O)N2CCOCC2)CCCCC1` the binding response (% of control) was 96% (inactive). For `CC(C)(C)NCC(O)COc1cccc2[nH]c(=O)[nH]c12` (configuration not stated), the binding response (% of control) was 113% (inactive). `C#CCOCCOCCOCCNc1nc(N2CCN(C(=O)[C@H](CCC(=O)O)n3cc(C(N)CO)nn3)CC2)nc(N2CCN(C(=O)[C@H](CCCCN)n3cc(C(N)CC(C)C)nn3)CC2)n1` (some centres not stated) was tested, and the binding response (% of control) was 69% (inactive). `CCOC(=O)C1(CCOc2ccccc2)CCN(Cc2cc(OC)c(O)cc2Cl)CC1` was tested, and the binding response (% of control) was 126% (inactive). `COc1ccc(N2CCN(C(=O)C3CCN(C(=O)c4ccccc4Cl)CC3)CC2)cc1` was tested, and the binding response (% of control) was 97% (inactive). In the case of `O=C(NC1CCCC1)C(c1c(F)cccc1Cl)N(C(=O)c1csnn1)C1CC1` (configuration not stated), the binding response (% of control) was 95% (inactive). `COc1ccc(-c2csc3ncnc(N4CCN(S(=O)(=O)c5ccccc5C#N)CC4)c23)cc1` was tested, and the binding response (% of control) was 107% (inactive). With `O=C(NCCc1ccccc1)C1CC1` the binding response (% of control) was 103% (inactive). `COc1ccc(N=C2SC(C(=O)Nc3ccc(F)cc3)CC(=O)N2C)cc1` (configuration not stated) was tested, and the binding response (% of control) was 97% (inactive). For `CSc1ccccc1NC(=O)c1ccc2c(c1)CCN2S(C)(=O)=O`, the binding response (% of control) was 106% (inactive). With `CCC(C)Sc1nc2c(c(=O)[nH]c(=O)n2C)n1CC(O)COc1cccc2ccccc12` (configuration not stated) the binding response (% of control) was 107% (inactive). `Cc1cccc(C)c1NC(=O)C1(C)c2cccc[n+]2CC(=O)N1Cc1cccs1` (configuration not stated) was tested, and the binding response (% of control) was -5% (active). With `Cc1ccc2c(c1)C1CN(C)CCC1N2S(=O)(=O)c1ccc(Oc2ccc([N+](=O)[O-])cc2)cc1` (configuration not stated) the binding response (% of control) was 201% (active). In the case of `OCCNc1nc(Nc2ccc(Cl)c(Cl)c2)nc2ccccc12`, the binding response (% of control) was 150% (active). `Cn1c(C(=O)NCCc2ccsc2)cc2c(=O)n(C)c3ccccc3c21` was tested, and the binding response (% of control) was 97% (inactive). `O=C(OCc1cc(Cl)ccc1OC(F)F)c1cccnc1` was tested, and the binding response (% of control) was 281% (active). `Cc1cc(S(=O)(=O)c2cc3ccc(O)c(C)c3oc2=O)ccc1F` was tested, and the binding response (% of control) was 102% (inactive). `CCC1CCCCN1CCCNC(=O)C1CCC(Cn2c(=O)[nH]c3ccccc3c2=O)CC1` (configuration not stated) was tested, and the binding response (% of control) was 110% (inactive). For `c1ccc(CN2CCC(N=C3NN=C(c4ccc5c(c4)OCCO5)CS3)CC2)cc1`, the binding response (% of control) was 154% (active). With `Cc1ccc(NC(=S)NCCc2ccc(Cl)cc2)c(C)c1` the binding response (% of control) was 111% (inactive). With `O=C(Nc1cccc(-c2cscn2)c1)C1CCN(Cc2ccsc2)CC1` the binding response (% of control) was 112% (inactive). `C/C(=N\NC(=O)C1(C)CC1(Br)Br)c1ccc(C)cc1C` (configuration not stated) was tested, and the binding response (% of control) was 98% (inactive). For `O=C(CN1CCN(c2ccccn2)CC1)NC1CCCCC1`, the binding response (% of control) was 104% (inactive). In the case of `COc1ccc(-c2[nH]ncc2CN(C)Cc2c(C)n[nH]c2C)c(OC)c1`, the binding response (% of control) was -2% [inhibitor] (active). In the case of `COc1cccc(CNC(=O)Cc2csc(Nc3nc(=S)[nH]c4ccccc34)n2)c1`, the binding response (% of control) was 90% (inactive). For `Cc1cc(C)cc(N(CC(=O)NC2CCCC2)C(=O)CCC(=O)Nc2cc(C)on2)c1`, the binding response (% of control) was 96% (inactive). In the case of `Cc1ccc(CSCC2Nc3ccc(C(=O)N4CCN(c5ccc(F)cc5)CC4)cc3NC2=O)cc1` (configuration not stated), the binding response (% of control) was 94% (inactive). For `CCc1ccc(NC(=O)Nc2ccncc2)cc1`, the binding response (% of control) was 107% (inactive). For `Cc1cc(C)n(CCNS(=O)(=O)c2ccc(Cl)cc2)n1`, the binding response (% of control) was 103% (inactive). `O=C(Cc1csc(Nc2nc(=S)[nH]c3ccccc23)n1)NCCCN1CCN(c2cccc(Cl)c2)CC1` was tested, and the binding response (% of control) was 150% (active). For `COCCNC(=O)CN(Cc1ccco1)C(=O)CCC(=O)Nc1nccs1`, the binding response (% of control) was 103% (inactive). In the case of `Cc1cc(-c2ccc(C)c(S(=O)(=O)NCCCN(Cc3ccccc3)C(C)C)c2)on1`, the binding response (% of control) was 108% (inactive). In the case of `O=C(CSc1ccc(-c2ccccn2)nn1)Nc1ccccc1`, the binding response (% of control) was 110% (inactive). `CCCCCc1c(C)nc(N2CCN(Cc3ccc4c(c3)OCO4)CC2)[nH]c1=O` was tested, and the binding response (% of control) was 97% (inactive). With `COCC1CCN(C(=O)CCc2nnc(C3(c4ccc(Cl)cc4)CCC3)o2)C1` (configuration not stated) the binding response (% of control) was 103% (inactive). In the case of `COc1ccc(S(=O)(=O)N2CCC(C(=O)NCCC(=O)NCc3cccc(OC)c3)CC2)cc1`, the binding response (% of control) was 104% (inactive). For `COc1ccc2c(c1)CCNC2Cc1ccc(OC)c(O)c1` (configuration not stated), the binding response (% of control) was 96% (inactive). With `CCC(C)(C)NC(=O)C1c2ccccc2Oc2ccccc21` the binding response (% of control) was 97% (inactive). For `Cc1ccccc1CN1C(=O)c2ccccc2Sc2ccc(C(=O)NCCCN3CCOCC3)cc21`, the binding response (% of control) was 110% (inactive). For `CCC(C)NC(=O)C1c2ccccc2Oc2ccccc21` (configuration not stated), the binding response (% of control) was 72% (inactive). With `Clc1ccccc1-c1cc(COc2ccc3ccccc3c2)no1` the binding response (% of control) was -1% (active). In the case of `C[C@H]1CCC(=O)N([C@H](CSc2ccccc2)Cc2ccccc2)CC1`, the binding response (% of control) was 161% (active).
